Pf Dd2 inh = inhibitors of Plasmodium falciparum Dd2 growth; Potency, µM (highest dose often 28.9 µM), inactives show top-dose activity, negative = inhibition, usual class: inhibitors; P. falciparum Dd2 growth, SYBR Green, 72 h; 120,000 compounds, 4.3% hits; active = well fitted inhibition curve with a large enough effect;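 also: plate controls were DMSO vehicle for no effect and reference drug for full effect; nearly all actives have a fitted effect of over 65% in size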
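Readout: SYBR Green fluorescence, 485 nm excitation, 535 nm emission, after ~16 h lysis at 37C. Before that, Dd2-infected red cells (2.5% hematocrit) grew 72 h with compound, 29 uM top final concentration.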
An asterisk follows results filed as active; i = inactive; ! = not active in a repeat; [ ] = dose if it differs, or a comment. Shown is part of a subset that was picked to be rich in hits. Potency is read from the fitted curve at half-maximal effect.

SMILES	Pf Dd2 inh
COc1ccc(-c2cc(N3CCCN(C(=O)c4ccc(C)nc4)CC3)n[nH]2)cc1	i
CCC(CC)NC(=O)C1Cn2cccc2C(=O)N1C (stereo not drawn)	59%
CCCN1C(=O)c2[nH]nc(-c3ccccc3O)c2C1c1ccc(OCc2ccccc2)c(OC)c1 (stereo not drawn)	10µM*
COc1ccc(C(C)=O)cc1CSc1nc(Nc2ccc(F)c(F)c2)c2ccccc2n1	11µM*
O=C(Nc1ccc2c(N3CCOCC3)ncnc2c1)c1ccc(F)c(Cl)c1	2.5µM*
O=C1NC2(CCN(C(=O)CCc3cccnc3)CC2)CC1c1ccccc1 (stereo not drawn)	8%
COc1ccc(NC(=O)c2cc3n(n2)CC(c2ccc(Cl)cc2)OC3)cc1OC (stereo not drawn)	-17%
COCC1CN(C(C)=O)CC12CCN(C(=O)Cc1ccc(OC)cc1)CC2 (stereo not drawn)	i
Cc1noc(C)c1CCC(=O)NC1CCc2nnc(C)n2CC1 (stereo not drawn)	32%
Cc1cc(C)c(CNC(=O)c2nc(-c3ccccc3C)cc3c2ccn3C(C)C)c(=O)[nH]1	-22%[44.1 µM]
COc1cc(NC(=O)CC2CCCN(c3cn[nH]c(=O)c3)C2)cc(OC)c1 (stereo not drawn)	-25%
O=C(Nc1c(C(=O)N2CCN(c3ccccc3F)CC2)oc2ccccc12)c1ccco1	4%
COCCN1CC(CO)C2(CCN(C(=O)Cc3c(C)noc3C)CC2)C1 (stereo not drawn)	36%
c1c[nH]c(-c2nc3ccncc3[nH]2)c1	22µM*!
CN(C)C[C@@H]1CN(Cc2ccccc2)C[C@H]1N	-16%
COCC1CN(C(=O)c2ccc(C)c(C)c2)CC12CCNCC2 (stereo not drawn)	53%
Cc1cccc(C(C(=O)N2CCN(CC(=O)NC(C)C)CC2)N(C)C)c1 (stereo not drawn)	-23%
CCOc1ccccc1CN1CCC[C@H]1C(=O)N1CCCCCCNC(=O)CC1	6.3µM*
CC(C)N(C)Cc1nnnn1CC(=O)N1CCCC(OCc2ccccn2)C1 (stereo not drawn)	-11%
CCN(Cc1noc(C)n1)C(=O)CC1C(=O)NCCN1CC(C)(C)C (stereo not drawn)	7%
O=C1NC(=NC2CCCC2)C2(CCCN(Cc3ccc(F)cc3)C2)N1c1cc(F)cc(F)c1 (stereo not drawn)	7.9µM*
CN(C(=O)CC(c1ccccc1)c1ccc(Cl)cc1)C1CCOCC1 (stereo not drawn)	i
Cc1ccc(O)c(CN2CCC(C3(c4ccccn4)NC(=O)NC3=O)CC2)c1 (stereo not drawn)	-19%
COc1ccc(-c2cc3c(ccn3C)c(C(=O)NCCC(N)=O)n2)cc1OC	-9%[44.1 µM]
COCCN1C(=O)CS(=O)C12CCN(C(=O)c1ccc3cc[nH]c3c1)CC2 (stereo not drawn)	6%
SMILES	Pf Dd2 inh
COc1ccccc1NC(=O)N1CCC(N(C(=O)C2CC2)C2CCOCC2)CC1	4.5µM*
CC(C)NC(=O)c1ccccc1OCC1CCCN(CC2=Cc3ccccc3OC2)C1 (stereo not drawn)	-21%
O=C(Nc1ccc([C@@H](O)[C@H]2COCC(=O)N2CC2CCCCC2)cc1)C1CC1	2%[44.1 µM]
Cc1cnc(C2CCNC2)n1Cc1ccc(F)cc1 (stereo not drawn)	14%
CC1=C[C@@H](CNS(=O)(=O)c2cccs2)[C@H](C(C)C)C[C@H]1CC(=O)NCc1ccc(C#N)cc1	i
COCCNc1ncnc2c1CN(c1ccc(OC)cc1)C(=O)CN2C	24%
Cc1cc(=O)n(CC(=O)Nc2ccc(F)cc2)c(-c2ccccc2)n1	i
Cc1noc(C)c1S(=O)(=O)N1CCC(N2CCOC2=O)CC1	22%
CCN1CCN(c2cc(C)c3cc(NC(=O)/C=C/c4ccc(OCCC(C)C)cc4)ccc3n2)CC1	1.1µM*
CCOc1ccccc1N1CC(c2nc3ccccc3n2CCCOc2ccccc2OC)CC1=O (stereo not drawn)	i
O=C1NC(=NC2CCCCC2)C2(CCN(CC3CCCCC3)CC2)N1c1cccnc1	5%
Cc1cc(C(=O)N2CC[C@](O)(c3ccccc3)[C@H](N(C)C)C2)n[nH]1	27%[5.79 µM]
CC(C)NC(=O)N1CCC2(CC1)C(=O)N(C)c1ccccc12	64%
COc1ccc(-c2nc3cc(C)ccc3cc2CN2CCN(C)C(=O)C2)cc1OC	7.9µM*
O=C(NCCc1ccccc1)N1CCCC(c2nc(CCOc3ccc(F)cc3)no2)C1 (stereo not drawn)	i
CCC(=O)N1CCc2cc(S(=O)(=O)NC(C(=O)NCc3ccccc3Cl)C(C)C)ccc21 (stereo not drawn)	i
COc1cc(CN2CC[C@H](CNC(=O)C3CC3)[C@H](N(C)C)C2)ccc1F	-3%
COc1cccc(CCC(=O)N2CCCC(CO)(CC3CC3)C2)c1 (stereo not drawn)	-5%
COc1cc(OC)c(OC)cc1CN1CCc2nc(N3CCN(c4ncccn4)CC3)ncc2C1	7.9µM*
COc1ncccc1-c1cc(-c2c(C)noc2C)cc2c1C(=O)N(C)C2=O	i

Screens deposited in PubChem BioAssay by National Center for Advancing Translational Sciences (NCATS).
